Bioassay records as filed in PubChem.
A selection: hits, their analogues and other compounds. The true share with any hit is near 8.1%.
SW480 rereplic: induces DNA re-replication in SW480 colon adenocarcinoma cells; SW480 DNA re-replication, Hoechst DNA content imaging, 48 h; Potency, µM (titrated, usually from 46.1 µM), inactives show at the highest dose re-replication activation, most hits filed as activators; actives 1.8% (n = 340,000); AID 624297; also: % of control where 0% means no effect; nearly all actives have a fitted effect of over 55% in size
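Quantitative HTS format with DMSO vehicle controls; 48 hr drug incubation at 37 C, then 40 min Hoechst staining and scanning imager measurement at 405 nm excitation.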
MCF10A rerep: induces DNA re-replication in MCF 10a normal breast cells | MCF 10A DNA re-replication, Hoechst nuclear intensity, 48 h | Potency, µM (doses to about 46.1 µM), for inactives: at the top dose activity, positive = re-replication, usual class: activators | actives 2.9% (n = 350,000); also: % of control where 0% means no effect; nearly all actives have a fitted effect of over 50% in size
KB-3-1 tox: KB-3-1 parental cell cytotoxicity; KB-3-1 viability, CellTiter-Glo ATP luminescence, 72 h; Potency, µM (titrated, usually from 46.1 µM), actives largely listed as cytotoxic; actives 1.4% (n = 400,000); AID 1347075; also: % is scaled to controls: 0 for no effect and ±100 for the full control effect; nearly all actives have a fitted effect of over 60% in size
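Using CellTiter-Glo luminescence, growth of non-resistant KB-3-1 adenocarcinoma cells is assessed 72 h after pin-tool compound addition at 37 °C. Normalized responses across the concentration series yield fitted curves.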
ELG1 repair inh: blocks ELG1-dependent DNA repair in HEK293T cells; HEK293T ELG1-luciferase reporter, luminescence, 16 h; DNA damage induced by 5-fluorouridine; Potency, µM (doses to about 46.1 µM), inactives show at the highest dose activity change, negative = inhibition, usual class: inhibitors; actives 2.3% (n = 330,000); also: % is scaled to controls: 0 for no effect and ±100 for the full control effect; nearly all actives have a fitted effect of over 55% in size
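Step one: seed 2,000 cells per well. Step two: pin-transfer compound or DMSO alongside 5-fluorouridine. Step three: incubate 16 hr, 37 °C, 5% CO2. Step four: add ONE-Glo, wait 30 min, read luminescence.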
KB-V1 cytotox: KB-V1 MDR subline cytotoxicity | AID 1347076 | Potency, µM (titrated, usually from 46.1 µM), actives largely listed as cytotoxic | actives 3.4% (n = 400,000) | KB-V1 MDR cells viability, CellTiter-Glo, 72 h; also: % is scaled to controls: 0 for no effect and ±100 for the full control effect; nearly all actives have a fitted effect of over 60% in size
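Cells of the MDR subline KB-V1 are plated, dosed with compound at multiple concentrations, and incubated 72 h at 37 degrees C; CellTiter-Glo is then added and luminescence read after 10 min.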
* marks the source's active call; other numbers are inactive results; i = inactive; ? = inconclusive; . = no result given; [ ] = dose if it differs, or a comment. Calls follow the shape of the dose curve; as a rule, active = well fitted curve in the direction sought with a large enough effect; inconclusive = small, poorly fitted or top-dose-only effect, or another doubt; inactive = no such curve, though single readings can be large; an effect the other way counts as inactive or inconclusive. Potency is read from the fitted curve at half-maximal effect.

SMILES	SW480 rereplic	MCF10A rerep	KB-3-1 tox	ELG1 repair inh	KB-V1 cytotox
COc1ccc2c(-c3ccccc3)cc(SCC(=O)NC(N)=O)nc2c1	-38%	5.8µM*	i	6%	i
CCCC(=O)Nc1ccc(S(=O)(=O)N2CCC(c3nc4ccccc4[nH]3)CC2)cc1	2%	-4%	i	?	i
COc1ccc(CCNc2ncnc3c2cnn3-c2cc(Cl)ccc2C)cc1	.	.	i	.	?
Cc1cc(Cl)ccc1OCC(=O)NNC(=O)c1cccnc1	-4%	-4%	i	0%	i
COCCNC(=S)N(Cc1cccs1)Cc1cc2cccc(C)c2[nH]c1=O	-2%	15%	i	?	i
COc1ccc(OCC(=O)Nc2ccc3c(c2)nc(CCN2CCN(c4ccccn4)CC2)n3C)cc1	.	.	i	.	i
Cc1ccc2oc3c(c(=O)c2c1)C(c1ccc(OCC(N)=O)cc1)N(Cc1ccc2c(c1)OCO2)C3=O (stereo not drawn)	.	.	i	.	i
COc1ccc(-c2cc(C(=O)Nc3c(C)nn(Cc4ccccc4Cl)c3C)no2)cc1	8%	10µM*	i	3%	i
O=C(Nc1ccc(F)cc1)C1CC(=O)n2ncnc2N1 (stereo not drawn)	-7%	1%	i	?	i
O=C1CCC(=O)c2ccc3c4c(ccc1c24)CC3	-3%	?	i	.	i
O=C(CSc1nc(-c2ccccc2)cc(C(F)(F)F)n1)NCc1cccs1	2%	6.5µM*	i	-1%	i
CC(=O)c1cccc(NC(=O)c2ccccc2N(Cc2ccccc2)S(C)(=O)=O)c1	-19%	2.3µM*	i	-28%	i
O=c1n(CC2CO2)c(=O)n(CC2CO2)c(=O)n1CC1CO1 (stereo not drawn)	9.2µM*	1.8µM*	?	.	i
CS(=O)(=O)Nc1cccc(C(=O)CC2(O)C(=O)Nc3ccc(Br)cc32)c1 (stereo not drawn)	?	8.2µM*	i	-10%	i
COc1ccc(COc2cc(-c3cccc(OC)c3)nc3ccc(NC(=O)c4ccc(C)cc4)cc23)cc1	21µM*	5.8µM*	9.2µM*	?	i
Cc1ccccc1NC(=O)Nc1nc(C2CCC(=O)N2)cs1 (stereo not drawn)	.	.	i	.	i
COc1cc(OC)c(NS(=O)(=O)c2ccc(Cl)c(C(=O)OC(C)C(=O)N3CCCC3)c2)cc1Cl (stereo not drawn)	-4%	?	16µM*	-19%	2.3µM*
O=c1cc(C(F)(F)F)nc(SCc2cccnc2)[nH]1	-21%	-5%	i	2%	i
COc1ccc(/C=N/n2c(SC)nnc2-c2ccccc2)c(OC)c1OC	5.8µM*	15µM*	?	8.2µM*	5.2µM*
Cc1cc(NC(=O)CSc2ccc(-c3nc4cc(C)c(C)cc4[nH]3)cn2)no1	?	0.18µM*	i	?	?
Cc1ccccc1-c1nc(CN2CCC(C(=O)NCCc3ccccc3)CC2)c(C)o1	.	.	i	.	i
COc1ccc(NC(=O)CN(C)C(=O)c2cc(C)on2)cc1	?	-6%	i	-30%	i
CCOC(=O)N1CCC(N2C(=O)c3ccccc3C2Nc2cc(OC)c(OC)c(OC)c2)CC1 (stereo not drawn)	13%	-2%	i	?	i
Cc1ccc(S(=O)(=O)N2CCN(c3ncnc4scc(-c5ccc(F)cc5)c34)CC2)cc1	-80%	?	i	?	i
CCOC(=O)c1c(C)oc2c(F)c(F)c(F)c(F)c2c1=O	?	6.5µM*	?	?	?
SMILES	SW480 rereplic	MCF10A rerep	KB-3-1 tox	ELG1 repair inh	KB-V1 cytotox
COc1cccc(NC(=O)c2ccccc2-c2nc(-c3ccc(F)cc3)no2)c1	3%	7%	i	?	18µM*
COc1cc(CNC(=O)Nc2cccn3nc(COCCO)nc23)cc(OC)c1OC	.	.	i	.	i
CCCNC(=O)c1ccc2c(c1)N=C(CCC)c1ccccc1S2	.	.	0.73µM*	.	i
COc1ccc2c(c1)c1ncn(CCN3CCCC3)c(=O)c1n2C	-4%	18%	i	-4%	8.2µM*
Cc1cc(C)c2cc(C#N)c(NCCCNC(=O)c3ccncc3)nc2c1	.	.	i	.	i
CCCCNC1C(CC)C(CCC)C(C#N)(C#N)C1(C#N)C#N (stereo not drawn)	?	21µM*	?	?	?
COc1ccc2nc(/C(C#N)=C\c3ccc(C(=O)O)cc3)[nH]c2c1	18µM*	165%	i	22%	i
Sc1oc(-c2ccccc2)cc1C=Nc1ccccc1	13µM*	?	i	?	i
O=C(Cn1cc(S(=O)(=O)N2CCN(c3ccccc3F)CC2)c2ccccc2c1=O)NCCCN1CCCCCC1	21µM*	?	i	0%	i
CSc1ccc(Cn2c(C)c(C(=O)NCc3ccc(C(C)C)cc3)sc2=O)cc1	.	.	18µM*	.	16µM*
Cc1ccc(C(=O)C2CCN(C(=S)NCCCOC(C)C)CC2)cc1	15µM*	21%	i	-16%	i
CCc1ccc(-c2csc(NC(=O)C3CCCO3)c2C(=O)OC(C)C)cc1 (stereo not drawn)	?	26µM*	i	-3%	i
O=C(c1cccs1)c1cn(CCOc2ccccc2Cl)c2ccccc12	.	.	i	.	i
COc1ccc(CCNC(=O)C2CCCN(Cc3nc(-c4ccccc4C)oc3C)C2)cc1OC (stereo not drawn)	7%	12%	i	?	16µM*
CCCCN(CC)S(=O)(=O)c1ccc(C(=O)Nc2nnc(CSC)o2)cc1	?	?	?	?	i
c1ccc(-c2nnc(OCc3cccnc3)c3ccccc23)cc1	1%	-11%	i	10%	i
CC(C)c1ccc(NC(=O)C2Cc3c(-c4ccco4)ccnc3O2)cc1 (stereo not drawn)	.	.	i	.	21µM*
CC12CC3CC(C)(C1)CC(C(=O)N1CCN(C(=O)C4CCCO4)CC1)(C3)C2 (stereo not drawn)	-3%	-1%	i	9%	i
COc1cc(C2C(C#N)=C(N)Oc3cc(O)ccc32)cc2c1OCO2 (stereo not drawn)	-18%	?	?	?	?
COc1ccc2cc(C#N)c(SCC(=O)Nc3nonc3C)nc2c1	?	-16%	i	-16%	i
Oc1ccc(/C=N/N2CCN(C3c4ccccc4-c4ccccc43)CC2)c(O)c1	?	6.5µM*	i	-6%	i
